Assay results published in PubChem BioAssay (Tox21).
“And” between values parts separate entries of the source, which are not always exact repeats. Equal values may be shown once. Values without a mark were called inactive. Records with an inconclusive call do not appear. Entries that show only a call come without a potency. The source made the active and inactive calls. Calls follow the shape of the dose curve; as a rule, active = well fitted curve in the direction sought with a large enough effect in the repeat runs; inconclusive = weak or mixed curves; inactive = no such curve, though single readings can be large; an effect the other way counts as inactive or inconclusive.

Assays:
[1] = qHTS RealTime-Glo MT Cell Viability Assay in HepG2 cells - 24 hour (AID 1224867); also: nearly all actives have a fitted effect of over 50% in size
How it was run: (§1)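 Tox21 10K library screened in qHTS format on HepG2 cells carrying RealTime-Glo reagents. Compounds were added after a 5 h preincubation, and the luminescent signal from continuous culture was measured repeatedly during 40 h treatment.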

[2] = A CellTox Green Cytotoxicity Assay to monitor cytotoxicity in HEK293 cells - 0 hour (AID 1224869); also: nearly all actives have a fitted effect of over 50% in size
How it was run: (§2)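 HEK293 cells, 600/well, were preincubated 5 hours and then exposed to compounds at 37 C for up to 40 hours. A cell-impermeant cyanine dye staining dead-cell DNA was read by fluorescence at 0, 8, 16, 24, 32 and 40 h time points.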

[3] = qHTS RealTime-Glo MT Cell Viability Assay in HepG2 cells - 40 hour (AID 1224870); also: nearly all actives have a fitted effect of over 50% in size
How it was run: (§3)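 HepG2 cells mixed with RealTime-Glo MT reagents (NanoLuc plus cell-permeant prosubstrate) were seeded at 600 cells/well, incubated 5 h at 37 C/5% CO2, then pinned with compounds in DMSO; nonlytic luminescence tracked viability during 40 h treatment.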

[4] = A CellTox Green Cytotoxicity Assay to monitor cytotoxicity in HEK293 cells - 40 hour (AID 1224871); also: nearly all actives have a fitted effect of over 45% in size
How it was run: as §2

[5] = qHTS RealTime-Glo MT Cell Viability Assay in HEK293 cells - 16 hour (AID 1224872); also: nearly all actives have a fitted effect of over 50% in size; also: potency is read from the fitted curve at half-maximal effect
How it was run: (§4)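 Luminescence generated by NanoLuc from substrate produced by living HEK293 cells served as the viability signal. Each value reflects the reading at its stated time point during continuous 40 h compound exposure at 37 C.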

[6] = qHTS RealTime-Glo MT Cell Viability Assay in HepG2 cells - 8 hour (AID 1224873); also: nearly all actives have a fitted effect of over 55% in size
How it was run: as §3

[7] = qHTS RealTime-Glo MT Cell Viability Assay in HEK293 cells - 40 hour (AID 1224874); details: RealTime-Glo luminescence; max response: stronger effect = lower value; also: nearly all actives have a fitted effect of over 50% in size; also: potency is read from the fitted curve at half-maximal effect
How it was run: (§5)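 600 cells/well were plated with the nonlytic NanoLuc/prosubstrate reagent, pre-incubated 5 h, then given 23 nL of compound in DMSO. Incubation at 37 C for 40 h, with luminescence from viable-cell-reduced substrate read repeatedly from 0 h.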

[8] = qHTS RealTime-Glo MT Cell Viability Assay in HepG2 cells - 32 hour (AID 1224877); also: nearly all actives have a fitted effect of over 55% in size
How it was run: as §1

[9] = A CellTox Green Cytotoxicity Assay to monitor cytotoxicity in HepG2 cells - 24 hour (AID 1224878); also: nearly all actives have a fitted effect of over 45% in size
How it was run: (§6)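 HepG2 cells, 600/well, preincubated 5 h with CellTox Green dye, then exposed to Tox21 compounds in DMSO at 37 C for up to 40 h. Dead-cell DNA fluorescence read at the indicated time point.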

[10] = A CellTox Green Cytotoxicity Assay to monitor cytotoxicity in HepG2 cells - 40 hour (AID 1224879); also: nearly all actives have a fitted effect of over 40% in size
How it was run: as §6

[11] = qHTS RealTime-Glo MT Cell Viability Assay in HEK293 cells - 0 hour (AID 1224880); also: top concentration of the series differs between compounds; nearly all actives have a fitted effect of over 45% in size
How it was run: as §5

[12] = A CellTox Green Cytotoxicity Assay to monitor cytotoxicity in HEK293 cells - 32 hour (AID 1224881); also: nearly all actives have a fitted effect of over 40% in size
How it was run: as §2

[13] = A CellTox Green Cytotoxicity Assay to monitor cytotoxicity in HepG2 cells - 0 hour (AID 1224882); also: nearly all actives have a fitted effect of over 35% in size
How it was run: as §6

[14] = A CellTox Green Cytotoxicity Assay to monitor cytotoxicity in HepG2 cells - 32 hour (AID 1224883); also: nearly all actives have a fitted effect of over 50% in size
How it was run: as §6

[15] = A CellTox Green Cytotoxicity Assay to monitor cytotoxicity in HEK293 cells - 8 hour (AID 1224884); also: nearly all actives have a fitted effect of over 35% in size
How it was run: as §2

[16] = A CellTox Green Cytotoxicity Assay to monitor cytotoxicity in HEK293 cells - 24 hour (AID 1224875); also: series mostly up to about 77 µM; nearly all actives have a fitted effect of over 45% in size
How it was run: as §2

[17] = A CellTox Green Cytotoxicity Assay to monitor cytotoxicity in HepG2 cells - 16 hour (AID 1224876); also: nearly all actives have a fitted effect of over 45% in size
How it was run: as §6

[18] = qHTS RealTime-Glo MT Cell Viability Assay in HEK293 cells - 32 hour (AID 1224868); also: nearly all actives have a fitted effect of over 50% in size; also: potency is read from the fitted curve at half-maximal effect
How it was run: as §4

| SMILES | outcome [1] | outcome [2] | outcome [3] | Potency [4] | Potency [5] | outcome [6] | max response [7] | outcome [8] | Potency [9] | Potency [10] | Potency [11] | Potency [12] | outcome [13] | Potency [14] | outcome [15] | Potency [16] | Potency [17] | Potency [18] | Potency [7] |
| --- | --- | --- | --- | --- | --- | --- | --- | --- | --- | --- | --- | --- | --- | --- | --- | --- | --- | --- | --- |
| C=CCNC(N)=S | inactive | inactive | inactive | inactive | inactive | inactive | -13.5% and 2.87% | inactive | inactive | inactive | inactive | inactive | inactive | inactive | inactive | – | – | – | – |
| CC(C)(C)[C@@H](O)[C@@H](Cc1ccc(Cl)cc1)n1cncn1 | inactive | inactive | inactive | inactive | inactive | inactive | – | inactive | inactive | inactive | inactive | inactive | inactive | inactive | inactive | inactive | inactive | – | – |
| C=C(C)C(=O)Nc1ccc(Cl)c(Cl)c1 | inactive | inactive | inactive | – | 22.1 µM (active) and 21.8 µM (active) | inactive | – | inactive | inactive | inactive | inactive | inactive | inactive | inactive | inactive | – | inactive | 19.7 µM (active) and 21.8 µM (active) | 19.7 µM (active) and 24.4 µM (active) |
| O=C(O)[C@H](O)[C@@H](O)[C@H](O)[C@H](O)CO | inactive | – | inactive | – | inactive | inactive | -0.628% and 0.139% | inactive | inactive | inactive | inactive | – | inactive | inactive | – | – | inactive | inactive | – |
| O=C(O)CC(C(=O)O)C(CC(=O)O)C(=O)O (centres undefined) | inactive | inactive | inactive | – | inactive | inactive | -2.07% and -0.191% | inactive | inactive | inactive | inactive | inactive | inactive | inactive | inactive | – | inactive | inactive | – |
| O=C(O)CCCCCCCCCCC(=O)O | inactive | inactive | inactive | inactive | inactive | inactive | -3.15% and -61.6% | inactive | inactive | inactive | inactive | inactive | inactive | inactive | inactive | – | inactive | – | – |
| CCCCCCCC(=O)OC | inactive | inactive | inactive | – | inactive | inactive | -1.2% and 5.05% | inactive | inactive | inactive | inactive | inactive | inactive | inactive | inactive | – | – | inactive | – |
| CCCC(C)=O | inactive | inactive | inactive | – | inactive | inactive | 3.18% and 6.23% | inactive | inactive | inactive | inactive | inactive | inactive | inactive | inactive | inactive | inactive | – | – |
| CC(C)c1ccc(S(=O)(=O)O)cc1 | inactive | inactive | inactive | – | inactive | inactive | -1.12% and 9.2% | inactive | inactive | inactive | inactive | inactive | inactive | inactive | inactive | – | – | – | – |
| COc1ccc2cc([C@H](C)C(=O)O)ccc2c1 | inactive | inactive | inactive | inactive | inactive | inactive | 5.06% and -0.971% | inactive | inactive | inactive | inactive | inactive | inactive | inactive | inactive | inactive | inactive | – | – |
